Screens deposited in PubChem by several laboratories.
Hits are enriched below; roughly 5.4% of the tested compounds scored in any of these assays.
AHR act – AHR activators, primary screen, cell-based, luminescence, luciferase reporter, human | 320,000 tested, 2.5% active | AID 2796, 2010 | AHR-responsive luciferase reporter cells | activation, % at 5 µM | Aryl hydrocarbon receptor (Homo sapiens), P35869; in the data active = activation above about 47%;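 note: 0% = vehicle wells and 100% = reference agonist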
GAA850 FXN act – FXN promoter activators, primary screen, cell-based, luciferase luminescence, HEK293 lucGAA850; activation, % at 6 µM; HEK293 lucGAA850 FXN promoter luciferase reporter, 24 h; percent of 10 µM SAHA response; 360,000 tested, 0.56% active;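 active = activation above the average of all compounds screened plus 3 SD, cutoff fixed separately per campaign, cut at about 7.5% in these data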;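 note: 0% = DMSO wells and 100% = 10 µM SAHA wells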
NR0B1 inh – DAX1 (NR0B1) inhibitors, primary screen, cell-based, HEK293, Gal4-DAX1, luciferase luminescence | Nuclear receptor subfamily 0 group B member 1 (Homo sapiens), P51843 | HEK293 Gal4-DAX1 luciferase reporter | inhibition, % at 6.75 µM | 340,000 tested, 0.99% active | AID 504766, 2011;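 active = inhibition above the mean over all tested compounds plus 3 SD, cut at about 4.2% in these data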;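 note: 0% = DAX1-transfected cells with DMSO and 100% = empty-vector control cells with DMSO; inhibition shows as a rise in luminescence from relieved DAX1 repression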
Target sequence (P51843 207-470 limits assumed): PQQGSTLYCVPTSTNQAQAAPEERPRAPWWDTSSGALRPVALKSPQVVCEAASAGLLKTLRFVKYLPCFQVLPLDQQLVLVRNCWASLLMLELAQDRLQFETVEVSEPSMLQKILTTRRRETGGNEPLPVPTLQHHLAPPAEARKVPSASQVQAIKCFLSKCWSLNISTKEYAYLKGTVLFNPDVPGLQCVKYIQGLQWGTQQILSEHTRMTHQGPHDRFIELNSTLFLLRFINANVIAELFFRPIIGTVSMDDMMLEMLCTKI
HSF1 inhib – HSF1 inhibitors in luciferase reporter cells, primary screen, cell-based, NIH3T3, luminescence | NIH3T3-HGL HSE-luciferase, MG132-induced, luminescence 8 h; active compounds read low | activity change, negative = inhibition, % at 7.5 µM (by protocol) | 300,000 tested, 0.77% active;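 active = more than half of replicate wells show activity change below -50%, luminescence cut by over half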;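 note: luciferase reports HSF-1 transcriptional activity via heat shock element; 0% = median of DMSO wells and -100% = zero luminescence signal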
HSF-1 act – HSF-1 activators, primary screen, NIH3T3-HGL cells, MG132 stress, luminescence, single point | NIH3T3-HGL HSF-1 luciferase reporter, 8 h; 100% = twice DMSO control signal | activation, % at 9 µM | 300,000 tested, 1.7% active | AID 504408, 2011;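 active = mean replicate activation of at least 50% with a set share of replicates each reaching 50%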;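 note: 0% = median of the neutral control wells and 100% = twice that signal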
* = called active by the depositor; ? = inconclusive; · = no result shown.

SMILES | AHR act | GAA850 FXN act | NR0B1 inh | HSF1 inhib | HSF-1 act
O=C(Cc1cccc2ccccc12)Nc1ccc(O)cc1C(=O)O | 0.6 | -1.8 | 0.9 | 2.1 | 1.7
O=C(O)c1cccc(NC(=S)NC(NC(=O)c2ccco2)C(Cl)(Cl)Cl)c1 (centres undefined) | 3.2 | 0.5 | 2.1 | -61.2* | -69.1
Cc1cccc(NC(=O)N(Cc2nc3ccccc3c(=O)[nH]2)C2CCCC2)c1 | 9.4 | -0.3 | 0.2 | 18.1 | 30.3
COc1ccc(-c2noc(-c3cccs3)n2)cc1OC | 6.7 | 4.0 | 5.9* | 27.8 | 42.5
C=CCn1c(O)c(C2=c3ccccc3=NC2=O)c2ccccc21 | 30.9 | 2.3 | -0.1 | 188.2 | 256.9*
COc1cc(OC)c(-c2cc(C(=O)O)ccc2OC)c(OC)c1 | 7.9 | 1.5 | -0.9 | 7.0 | -7.6
N#Cc1ncc(Cc2ccccc2)nc1C#N | 0.1 | 2.1 | 0.6 | 97.3 | 97.2*
O=C1c2cccc3c([N+](=O)[O-])ccc(c23)C(=O)N1c1ccc(Cl)cn1 | -8.9 | -5.8 | -1.0 | 47.0 | 38.2
Cc1cc(C)nc(-n2ncc(C#N)c2N)n1 | 19.0 | 0.1 | 1.0 | -7.8 | -1.4
O=C(Nc1ccc(Cl)cc1)c1csc(-c2ccccc2)n1 | 96.8* | 0.9 | 1.0 | -6.3 | -3.0
COc1cccc(-c2nnc3sc(-c4ccccc4)nn23)c1 | -10.0 | 3.8 | -0.4 | 2.0 | 3.6
CN1C(=O)C(C(=O)Nc2ccccc2F)c2ccccc21 (centres undefined) | 14.3 | 3.5 | 0.3 | -1.6 | -8.2
COc1cc(OC)cc(C(=O)NNC(=O)CCC(=O)c2cccs2)c1 | 3.1 | 2.9 | 0.1 | -5.4 | -5.8
c1ccc(N2CC3CCc4ccccc4C3=N2)cc1 (centres undefined) | 56.5* | 2.8 | 3.7 | 22.7 | 57.4*
C/C(=N\NC(=O)c1nnn(-c2nonc2N)c1C(C)C)c1ccncc1 | 4.0 | 2.2 | 0.4 | -50.6* | -58.0
COc1ccc(OC)c(N(CC(=O)Nc2ccccc2)S(C)(=O)=O)c1 | 2.8 | 0.9 | 0.1 | -65.2* | -71.8
O=C(Cn1cnc2ccccc21)N/N=C/c1cccc([N+](=O)[O-])c1 | 14.7 | 0.1 | 0.7 | -4.1 | 3.3
CCn1nc(C)c(/C=N\NC(=O)c2cccc(OC)c2)c1C | 49.3* | -2.0 | 0.2 | -7.5 | 11.5
Cc1ccc(CNC(=O)C2CCCN(S(=O)(=O)c3c(C)noc3/C=C/N(C)C)C2)cc1 (centres undefined) | 0.7 | -0.8 | 3.9 | 0.6 | 19.4
Cn1c(=O)c2c(ncn2CC2OCCO2)n(C)c1=O | 1.3 | -2.2 | 0.3 | -6.3 | 1.5
Cc1nnnn1/C(=C\c1ccccc1)C(=O)OCC(=O)NC(C)(C)C | 9.8 | -6.2 | -1.2 | 26.9 | 15.3
COc1ccc(C(=O)Nc2cc(C(F)(F)F)ccc2-n2cnc3ccccc32)cc1 | 5.9 | -5.2 | -0.7 | 28.2 | 65.1*
CCCCCCCCCCCC(=O)c1c(O)cccc1O | 2.1 | -2.0 | 3.9 | 19.9 | 51.5*
O=C(O)C(=O)Nc1ccc(NC(=O)C(c2ccccc2)c2ccccc2)cc1 | · | 1.6 | 1.7 | -55.0* | -65.7
COc1ccc(N(CC(=O)NCc2ccccc2)S(=O)(=O)c2c(C)n[nH]c2C)cc1 | -0.1 | 0.9 | -0.1 | 1.6 | 5.4
SMILES | AHR act | GAA850 FXN act | NR0B1 inh | HSF1 inhib | HSF-1 act
FC(F)(F)c1cc(-c2cccs2)nc(-n2cc(Br)cn2)n1 | 49.9* | 1.1 | -0.8 | -11.9 | 6.8
COc1ccc(OC)c(NC(=O)CNC(c2ccccc2)c2ccccc2)c1 | 3.2 | -1.2 | -0.3 | 16.1 | 62.2*
COCCCn1nnnc1SCC(=O)Nc1ccc2c(c1)OCCO2 | 11.1 | -1.1 | 0.6 | 1.8 | 25.1
Cc1ccc(C)c(OCCC(=O)N2CCN(S(=O)(=O)c3cc(C)ccc3C)CC2)c1 | 6.9 | 0.9 | -0.2 | 2.6 | -0.6
COc1cccc(C(=O)Nc2ccc(NC(=O)C3CCCCC3C(=O)O)cc2)c1 (centres undefined) | 19.7 | 1.4 | 0.0 | -0.7 | -5.2
O=C(Nc1ccccc1)C(c1ccccc1)c1ccccc1 | 0.1 | 0.0 | -0.9 | -2.2 | 13.4
Cc1ccc(CNC(=O)c2cc3c(C)nc4ccccc4c3o2)cc1 | 2.5 | -0.8 | -2.5 | 1.7 | 7.3
CC1CCN(S(=O)(=O)c2ccc(S(=O)(=O)N3CCCC3)cc2)CC1 | -4.2 | 1.1 | -0.4 | -4.1 | 5.8
COC(=O)c1ccccc1NC(=O)c1c(Br)cnn1C | 2.7 | 0.3 | 0.7 | 1.6 | -2.1
CC(C)CSc1nnc(N)s1 | 0.1 | -0.1 | 2.6 | -5.5 | 3.9
COc1ccc(C(c2c(O)ccc3ccccc23)N2CCOCC2)c(OC)c1 (centres undefined) | 25.4 | 2.0 | 0.8 | 74.0 | 105.8*
CC(=O)Nc1ccc(NC(=O)CSc2cn(CC(=O)N3CCOCC3)c3ccccc23)cc1 | -0.2 | 0.1 | 1.4 | -69.0* | -76.3
CCC(C)(C)n1nnnc1CN1CCC(c2nc3ccc(C)cc3[nH]2)CC1 | 16.1 | -0.3 | -0.6 | 5.2 | 5.0
O=C(NC(=S)Nc1cccc2cccnc12)c1ccccc1 | 32.2 | 1.2 | 1.3 | 14.1 | 30.9
Cc1nc2ccc(N)cc2c(=O)n1Cc1ccc(Cl)cc1 | 26.3 | 2.7 | -0.5 | 5.3 | 3.8
Cc1nn(-c2ccccc2)c(C)c1/C=N/NC(=O)CSc1nnc(SCc2ccccc2Cl)s1 | 10.8 | 2.7 | 1.1 | 40.9 | 68.3*
COC(CNC(=O)CNC(=S)N(Cc1ccccc1)Cc1cccs1)OC | 1.6 | 0.3 | -0.5 | -2.4 | -5.8
CN(C(=O)c1ccccc1)c1nc2ccccc2s1 | -2.5 | -0.7 | -0.4 | 29.0 | 65.0*
Cc1cc(C)nc(N/N=C/c2cc(Br)ccc2O)n1 | 9.8 | -2.5 | -3.0 | -2.1 | -6.0
C=C1CCC[C@]2(C)C[C@H]3OC(=O)C(CN4CCCCC4CO)[C@H]3CC12 (some centres undefined) | 1.8 | -3.2 | -2.0 | 23.2 | ?
COCCNc1nc(C)cc(-c2cc(C(=O)NCc3ccccc3)on2)n1 | 20.0 | 2.4 | 0.2 | -3.5 | -11.0
COc1ccccc1N1CCN(c2nc3ccccn3c(=O)c2C=O)CC1 | 8.5 | 2.6 | -0.4 | -7.7 | 1.3
COc1cc(C=O)ccc1OCc1cccc(Br)c1 | 6.6 | 3.0 | 1.5 | 24.5 | 62.9*
C=CCNC(=O)c1ccccc1NC(=O)c1ccccc1SC | 76.7* | 1.6 | -1.3 | -2.2 | -7.1
CC(C)C(NS(=O)(=O)c1cccs1)C(=O)NCc1ccc2c(c1)OCO2 (centres undefined) | 0.4 | 0.3 | 0.3 | 0.8 | -0.3
CCCC1=[N+](CC(=O)c2ccccc2)CCn2c(C)ccc21 | 49.5* | -0.8 | 0.1 | -3.9 | -2.0
